# Compounds with a hit are over-represented: about 9.4% of the library has one in this group of screens.
# Pf growth 96h: inhibits malaria parasite growth, 96 h; AID 504834; Potency, µM (doses to about 28.7 µM), without a hit: top-dose activity change, negative = inhibition, most hits filed as inhibitors; P. falciparum luciferase reporter growth, 96 h; hit rate 6.9% among 320,000; further: on the % scale 0 is the no-effect control and ±100 the full control effect
#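 Readout is luminescence from an integrated firefly luciferase in P. falciparum. Red cells, 2% hematocrit and 0.05% parasitemia final, were cultured with compound through two parasite generations (96 hours) at 37 C, 5% CO2.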
# Pf growth 48h: P. falciparum growth inhibition at 48 hours (one generation). Potency, µM (doses to about 28.7 µM), without a hit: top-dose activity change, negative = inhibition, actives largely listed as inhibitors. P. falciparum luciferase growth in erythrocytes, 48 h. hit rate 5.9% among 310,000; further: on the % scale 0 is the no-effect control and ±100 the full control effect
#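 In quantitative HTS format, infected erythrocytes bearing luciferase-reporter parasites were treated for a single generation at 37 C. Luminescence after adding detection reagent served as the growth measure.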
# SARS PLpro yeast: blocks SARS-CoV papain-like protease in a yeast assay | S. cerevisiae expressing SARS-CoV PLpro, growth rescue | Potency, µM (titrated, usually from 32.9 µM), inactives show at the highest dose activity, positive = growth rescue, most hits filed as activators | hit rate 0.19% among 330,000 | AID 485353; calls by dose curve; further: 0% is about no effect; nearly all actives have a fitted effect of over 55% in size
# AMA1 RON2 block: AMA1-RON2 (P. falciparum) interaction inhibition. AlphaScreen AMA1-biotinylated RON2 peptide binding. Potency, µM (highest dose often 58.2 µM), inactives show at the top dose activity change, negative = inhibition, actives largely listed as inhibitors. hit rate 0.2% among 360,000. AID 720542;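 further: 0% = vehicle wells and -100% = peptide control; nearly all actives have a fitted effect of over 45% in size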
#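 AMA1 (3D7) with his tag at 25 nM final met compounds first, then biotinylated RON2 peptide at 25 nM; detection used donor plus acceptor beads, 10 µg/mL apiece, read by AlphaScreen after 30 min at room temperature.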
# The depositor's hits bear a star; ? = inconclusive; / = not tested or not shown. Unless noted, the call rests on the fitted dose curve; in most records, active means well fitted curve in the direction sought with a large enough effect; inconclusive means small, poorly fitted or top-dose-only effect, or another doubt; inactive means no such curve, though single readings can be large; an effect the other way counts as inactive or inconclusive. Potency means the concentration at half of the fitted maximal effect.
SMILES,Pf growth 96h,Pf growth 48h,SARS PLpro yeast,AMA1 RON2 block
COc1ccccc1N1CCN(S(=O)(=O)c2cc(C)sc2C)CC1,4.65µM*,/,-14.0%,-2.9%
CC(=O)N1N=C(c2ccccc2)CC1c1cn(Cc2ccccc2)c2ccccc12 (stereo not drawn),?,?,-18.8%,-28.4%
Cc1ccc(S(=O)(=O)NC(=O)NCCc2ccccc2)cc1,-4.2%,16.3%,-2.6%,-8.8%
COc1ccc(C(C(=O)NCC2CCCO2)N(C(=O)CNC(=O)c2ccco2)c2cc(C)cc(C)c2)cc1OC (stereo not drawn),2.9%,0.0%,4.8%,1.5%
CC(=O)C1CCN(Cc2ccccc2)CC1,20.2%,/,7.6%,0.0%
COc1cc(OC)cc(C(=O)NC(C(=O)Nc2ccc(N3CCOCC3)cc2)C(C)C)c1 (stereo not drawn),-15.4%,?,1.0%,4.0%
O=C1[C@H]2[C@@H](c3ccc(F)cc3)N3C(=O)N(c4ccc(Br)cc4)C(=O)[C@@]3(Cc3ccc(Cl)cc3)[C@H]2C(=O)N1C1CCCCC1,3.29µM*,?,-4.2%,-0.5%
Nc1nc(SCc2ccccn2)c2ncn(C3OC(CO)C(O)C3O)c2n1 (stereo not drawn),/,/,/,-5.6%
CCn1cc(C(=O)NCCc2ccccc2)c(=O)c2cc(S(=O)(=O)N(C)C)ccc21,13.1µM*,?,1.7%,-9.2%
CCN(CC)S(=O)(=O)c1ccc(N2CCOCC2)c(NC(=O)C2=COCCO2)c1,2.08µM*,3.29µM*,-2.2%,-9.7%
O=C(CCSc1ccc(Cl)cc1)N1CCOCC1,121.9%,159.7%,10.6%,9.1%
CCNc1nc(NCC)nc(ON=C(C)C)n1,2.08µM*,3.7µM*,2.6%,/
CC(=O)Nc1ccc(NC(=O)C2Cc3c(-c4ccc(Cl)cc4)ccnc3O2)cc1 (stereo not drawn),/,/,/,-5.6%
O=C(c1cc(-c2cccc(Cl)c2)on1)N1CCN(c2ccccc2)CC1,16.2%,35.9%,4.2%,0.0%
COc1ccc(N2C(=O)N3[C@H](c4ccc(Cl)cc4)[C@@H]4C(=O)N(C5CCCCC5)C(=O)[C@@H]4[C@]3(Cc3ccc(Cl)cc3)C2=O)cc1,1.17µM*,-107.0%,7.9%,14.1%
COC(=O)[C@@]1(Cc2ccc(F)cc2)[C@H]2c3cc(C(=O)N(C)C)n(CCc4ccc(OC)c(Br)c4)c3C[C@H]2CN1C(=O)c1ccccc1,5.86µM*,?,3.5%,0.8%
COc1ccc(-n2c(Cc3cccn3C)nnc2SCC(=O)Nc2ccccc2OC)cc1,?,13.1µM*,-29.8%,21.0%
CCCC(CCC)C(=O)Nc1cccc(C(=O)O)c1,/,5.8%,4.4%,2.8%
Cc1ccc(Cl)cc1NC1=C/C(=N\S(=O)(=O)c2cccs2)c2ccccc2C1=O,0.147µM*,/,-21.6%,4.47µM*
CCC1CCCCN1C(=O)CSc1nc2c([nH]c3ccccc32)c(=O)n1C (stereo not drawn),-0.7%,9.28µM*,-12.7%,-1.5%
CCOc1ccccc1NC(=O)c1cc(-c2cc(OC)c(OC)c(OC)c2)nc2ccccc12,?,?,-1.2%,-16.0%
COc1cc(CN2CC(=O)N(c3ccc(C)cc3)C2=S)cc(OC)c1OC,-13.6%,0.828µM*,-3.3%,1.0%
CC1CCc2c(C(=O)Oc3cccc(-n4cnnn4)c3)csc2C1 (stereo not drawn),?,5.86µM*,-11.0%,-6.8%
CCN1CCN(C(=O)C(C)Sc2nnc3nc(C)cc(C)n23)CC1 (stereo not drawn),19.9%,59.5%,-1.5%,2.8%
COc1ccc(-n2c(CN3CCN(c4ccccc4OC)CC3)nc3ccc([N+](=O)[O-])cc3c2=O)c(OC)c1,-18.5%,13.1µM*,-0.9%,0.2%
COc1ccc(Br)cc1C(=O)NC(=S)Nc1ccc(CN2CCOCC2)cc1,4.65µM*,?,-5.7%,-12.7%
CCOCCCNC(=O)C1CC(=O)N(C2CCCC2)C1 (stereo not drawn),11.7µM*,14.2%,-0.2%,14.5%
CC(NC(=S)Nc1ccccc1OC(F)F)C(C)(C)C (stereo not drawn),-19.2%,-3.4%,11.2µM*,-0.9%
Fc1ccccc1CSc1nnc(Cn2cnc3ccccc32)n1-c1ccccc1,/,?,1.9%,12.5%
O=c1[nH]c(C2CCN(S(=O)(=O)c3ccc(C(F)(F)F)cc3)CC2)nc2c1nnn2Cc1ccc(F)cc1,38.4%,11.7µM*,1.2%,-8.5%

# Source: PubChem (National Center for Advancing Translational Sciences (NCATS))
